Source: PubChem (National Center for Advancing Translational Sciences (NCATS))
This is a sample that favours compounds with a hit; in the whole collection about 0.47% have one here.
UDG counter: blocks uracil-DNA glycosylase in AID counter-screen; FRET deamination/UDG coupled assay, UDG read, 4 h; Potency, µM (doses to about 115 µM), inactives show at the highest dose activity change, negative = inhibition, actives largely listed as inhibitors; hit rate 0.14% among 91,000; also: nearly all actives have a fitted effect of over 65% in size
AID inh: blocks human AID cytidine deaminase activity; Q9GZX7; AID deamination FRET fluorescence, UDG-coupled, 4 h; Potency, µM (series often up to 115 µM), hits mostly inhibitors; hit rate 0.32% among 91,000; also: nearly all actives have a fitted effect of over 25% in size
Target sequence (Q9GZX7 whole entry, looked up): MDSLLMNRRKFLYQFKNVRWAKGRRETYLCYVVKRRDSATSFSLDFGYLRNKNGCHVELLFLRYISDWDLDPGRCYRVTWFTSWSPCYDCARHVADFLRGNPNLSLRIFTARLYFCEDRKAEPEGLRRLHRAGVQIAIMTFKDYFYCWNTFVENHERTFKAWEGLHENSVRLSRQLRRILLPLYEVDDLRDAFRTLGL
An asterisk follows results filed as active; ! = not confirmed by another sample; [ ] = another dose, or the depositor's remark. Calls follow the shape of the dose curve; as a rule, active = well fitted curve in the direction sought with a large enough effect; inconclusive = small, poorly fitted or top-dose-only effect, or another doubt; inactive = no such curve, though single readings can be large; an effect the other way counts as inactive or inconclusive. % is scaled to controls: 0 for no effect and ±100 for the full control effect; potency is read from the fitted curve at half-maximal effect.

Screening COc1ccccc1CNC(=O)c1ccccc1C(=O)c1cccs1 returned UDG counter -8% and AID inh inactive.
Screening N#Cc1cccc(COC(=O)c2c[nH]c3ccccc23)c1 returned UDG counter 3% and AID inh inactive.
Screening CCc1cccc(C)c1Nc1c(-c2cccs2)nc2ncccn12 returned UDG counter 6% and AID inh inconclusive.
Cc1ccc2nc(N3C(=O)C(O)=C(C(=O)c4ccco4)C3c3ccc(O)cc3)sc2c1 (centres undefined) was read as UDG counter 2% and AID inh inactive.
`Cc1ccc(OCC(=O)N(Cc2nc(-c3ccccc3)no2)C(C)C)cc1C` gave UDG counter 0% and AID inh inactive.
`COc1ccc2nc(Nc3nc(-c4ccccc4)cc(=O)[nH]3)nc(C)c2c1` gave UDG counter 0% and AID inh inactive.
Screening CCCCC(=O)Nc1oc2c(C)cccc2c(=O)c1-c1cc(OC)c(OC)c(OC)c1 returned UDG counter -4% and AID inh inactive.
COc1ccc(C(=O)NCC(c2cccnc2)N2CCc3ccccc32)cc1 (centres undefined) was read as UDG counter -15% and AID inh 100µM*.
For CC1Sc2ccc(C(=O)NNC(=O)CSc3cccc4cccnc34)cc2NC1=O (centres undefined) the results were UDG counter 0% and AID inh 22µM*.
For CCCCN(CC)CCNC(=O)c1cc2c(-c3ccc(Cl)cc3)nn(C)c2s1 the results were UDG counter -29% and AID inh 89µM*.
For CCOc1ccc(NC(=O)CN(c2ccccc2OCC)S(=O)(=O)c2ccccc2)cc1 the results were UDG counter -9%[57.5 µM] and AID inh inconclusive.
For Cc1cccc(N2CCN(C(=O)c3cc4c(=O)n(C)c5ccccc5c4s3)CC2C)c1 (centres undefined) the results were UDG counter -10% and AID inh inactive.
`Cc1ccc(Cl)cc1-n1ncc2c(=O)n(CC(=O)Nc3ccc(F)cc3Cl)cnc21` gave UDG counter -2% and AID inh inactive.
CCCCCCCCc1ccc(-c2ccc(C(=O)O)cc2)cc1 was read as UDG counter -3% and AID inh 89µM*!.
Screening CCCC(C)NC(=O)Nc1cc(C(=O)NC2CC2)ccc1C (centres undefined) returned UDG counter -8% and AID inh inactive.
CNc1oc(-c2ccccc2OC)nc1S(=O)(=O)c1ccc2c(c1)OCCO2 was read as UDG counter -3% and AID inh inactive.
CCc1cc2c(C)cc(=O)oc2cc1OCC(=O)c1ccccc1 was read as UDG counter 4% and AID inh inactive.
`COc1ccc(C(NC(=O)CNc2ccccc2C(N)=O)C2CC2)cc1` (centres undefined) gave UDG counter 8% and AID inh inactive.
CCC(C(=O)Nc1cc(OC)ccc1OC)n1nc(-c2ccccc2)c2c(c1=O)CCCC2 (centres undefined) was read as UDG counter -22% and AID inh 28µM*.
Screening O=C(Cc1n[nH]c(=O)c2ccccc12)Nc1ccc(S(=O)(=O)N2CCCC2)cc1 returned UDG counter -19% and AID inh 40µM*.
Screening CC(C)Oc1cccc(C2CC(=O)Nc3nc(N)sc32)c1 (centres undefined) returned UDG counter -14% and AID inh 28µM*.
`COc1ccc(S(=O)(=O)N2CCn3cccc3C2c2cccs2)cc1C` (centres undefined) gave UDG counter 11% and AID inh inactive.
Cc1cc(NC(=O)c2oc3c(c2C)-c2[nH]ncc2CC3)ccc1Br was read as UDG counter -17%[57.5 µM] and AID inh 35µM*.
Screening O=C(O)c1ccc2nc(-c3ccc(-c4ccccc4)cc3)c(-c3ccc(-c4ccccc4)cc3)nc2c1 returned UDG counter -15% and AID inh inconclusive.
`CCc1ccc2c(c1)NC(c1ccc(OC)cc1)=NC(c1ccncc1)=N2` gave UDG counter 89µM* and AID inh inconclusive.
CC(C)CCNc1nc(-c2ccc(O)c(C(N)=O)c2)cs1 was read as UDG counter 12% and AID inh inactive.
`CC(C)c1ccc(OCC(=O)Nc2cc(-c3nc4ncccc4o3)ccc2Cl)cc1` gave UDG counter 1% and AID inh inactive.
Cc1ccc(NC(=O)c2c(C)nc3sc(C(=O)Nc4ccc(F)cc4)c(N)c3c2-c2ccccc2Cl)c(C)c1 was read as UDG counter 11% and AID inh inactive.
`Cc1cccc(N2CCN(C(=O)c3c4c(nc5ccccc35)C(=O)N(C3CCCCC3)C4)CC2)c1C` gave UDG counter 0% and AID inh 28µM*.
For CC(C)Cn1c(/C=C/c2ccc(F)cc2)nc2ccccc21 the results were UDG counter 14% and AID inh inactive.
CCCCCSc1nc2sc3c(c2c(=O)n1-c1ccccc1)CCN(C(C)=O)C3 was read as UDG counter -22% and AID inh 25µM*.
`COc1cccc(NC(=O)Cn2c(=O)oc3cc(S(=O)(=O)N4CCCCC4)ccc32)c1` gave UDG counter 89µM* and AID inh inactive.
`Nc1sccc1C(=O)NCc1ccncc1` gave UDG counter -4% and AID inh inactive.
`CCCN(CCC)CCNC(=O)c1cc2c(-c3ccc(Cl)cc3)nn(C)c2s1` gave UDG counter -23%[57.5 µM] and AID inh inconclusive.
Screening CCC1=Nc2cc(C(=O)N3CCC(C)CC3)ccc2Sc2ccc(C)cc21 returned UDG counter -13% and AID inh 32µM*.
For CCOc1ccc(-c2nc(C#N)c(NCc3ccccc3Cl)o2)cc1 the results were UDG counter 0% and AID inh inactive.
Oc1ccc2ccccc2c1CN(Cc1ccccc1)Cc1ccccc1 was read as UDG counter -17% and AID inh inactive.
For CC(=O)c1c(C)[nH]c(C(=O)C(C)OC(=O)c2ccc(C)c(O)c2)c1C (centres undefined) the results were UDG counter 3% and AID inh inactive.
CCc1ccc(-n2c(=O)c3c(C)c(C(=O)N(C)C)sc3n(Cc3ccccc3F)c2=O)cc1 was read as UDG counter 0%[57.5 µM] and AID inh inactive.
For CCOC(=O)c1ccc(NC(=O)CC2Nc3cccc4cccc(c34)NC2=O)cc1 (centres undefined) the results were UDG counter -4% and AID inh inconclusive.
`Cc1cccc(NC(=O)CCN2CCN(Cc3cccc4ccccc34)CC2)c1` gave UDG counter 79µM* and AID inh inconclusive.
For CCOCCCNC(=O)Cn1cc2c(n1)-c1c(oc(C(=O)N3CCCC3)c1C)CC2 the results were UDG counter inconclusive and AID inh 79µM*.
COC(=O)C(C)N1C(=O)S/C(=C/c2ccc(C)o2)C1=O (centres undefined) was read as UDG counter -12% and AID inh inactive.
`CNc1oc(-c2ccc(Cl)cc2)nc1S(=O)(=O)c1ccc2c(c1)OCCO2` gave UDG counter 2% and AID inh inactive.
`O=C(CSc1nnc(-c2ccccc2Cl)o1)N1CCCc2ccccc21` gave UDG counter -17% and AID inh 28µM*.
CCOC(=O)C1=C(C)NC(=O)NC1c1cn(-c2ccccc2)nc1-c1ccc(OCC)cc1 (centres undefined) was read as UDG counter -16% and AID inh inconclusive.
CCc1ccc(NC(=O)c2oc3c(c2C)-c2[nH]ncc2CC3)cc1 was read as UDG counter -17%[57.5 µM] and AID inh inconclusive.
